How the values were obtained:
[1] = test system: Botulinum neurotoxin type F light chain protease (Clostridium botulinum); experiment: Botulinum neurotoxin type F light chain protease inhibition, multiplex microsphere flow cytometry, validation set (AID 588459); conditions: multiplex microsphere protease substrate cleavage assay, at 10 µM, hits give high values
[2] = biological target: Botulinum neurotoxin type A (Clostridium botulinum) (UniProt P0DPI0); experiment: BoNT/A light chain protease inhibitors, biochemical, multiplex microsphere flow cytometry, validation set (AID 588460); conditions: at 10 µM, hits give high values
[3] = biological target: Lethal factor (Bacillus anthracis) (UniProt P15917); experiment: Lethal factor protease inhibitors, Bacillus anthracis, multiplex microsphere cleavage assay, validation set (AID 588461); conditions: flow cytometry, at 10 µM, hits give high values

Measured: inhibition

Cc1[nH]c2ccccc2c1C(=O)C(=O)NCc1ccco1
inactive: [1] 0.1% | [2] -0.7% | [3] -5.5%

C=C(C)c1nc2cc(OC)c(OC)cc2c(=O)o1
inactive: [1] -7.9% | [2] -1.3% | [3] 0.1%

O=C(CCC(=O)c1cccs1)c1cccs1
inactive: [1] 3.2% | [2] -1.4% | [3] -3.3%

COc1ccc(C(=O)COc2ccc(F)cc2)c(O)c1
inactive: [1] 1% | [2] -1.3% | [3] -9.8%

COc1ccc(N2C(=O)C3CCCN3C2=O)cc1 (centres undefined)
inactive: [1] 1.8% | [2] 0.4% | [3] -0.1%

CC1(C)Oc2ccc(C#N)cc2[C@@H](N2CCCC2=O)[C@@H]1O
inactive: [1] 3% | [2] 0.5% | [3] 5.1%

O=C1OCCN1/N=C/c1ccc([N+](=O)[O-])o1
inactive: [1] 2.9% | [2] -0.4% | [3] -8.7%

C#CCOc1ccc2c(C)cc(=O)oc2c1
inactive: [1] -2.9% | [2] -2.2% | [3] 4.6%

COc1ccc2c(c1)c(CC(=O)O)c(C)n2C(=O)c1ccc(Cl)cc1
inactive: [1] 0.9% | [2] -1.5% | [3] -4.2%

CC1CCCc2sc3ncn(N)c(=N)c3c21 (centres undefined)
inactive: [1] 0.9% | [2] 0.3% | [3] -1.1%

NC(=O)OCC(COC(N)=O)c1ccccc1
inactive: [1] -1% | [2] -1.7% | [3] -2.1%

COc1ccc(CCNC(=O)c2ccc(Cl)cc2)cc1OC
inactive: [1] 0.6% | [2] -1.4% | [3] -4.6%

CC(C)C(=O)Nc1cccnc1
inactive: [1] -1.8% | [2] 0.9% | [3] -5.8%

O=C(NCCc1ccccc1)C1CCN(C2CCN(Cc3ccco3)CC2)CC1
inactive: [1] -0.8% | [2] -0.7% | [3] -9.8%

Fc1cccc(Cc2noc(CN3CCN(c4cnccn4)CC3)n2)c1
inactive: [1] 3.7% | [2] -1.3% | [3] 0.5%

CCOc1ccc2nc(N/C(N)=N/S(C)(=O)=O)nc(C)c2c1
inactive: [1] 2.1% | [2] -0.1% | [3] 2.4%

Cn1c2ccccc2c2cc(/C=C(\NC(=O)c3ccccc3)C(=O)O)ccc21
inactive: [1] -0.2% | [2] 0.3% | [3] 4.6%

COc1ccc(C(CC(=O)N2CCOCC2)C(C)C)cc1 (centres undefined)
inactive: [1] -4.7% | [2] -1.9% | [3] -8.6%

CCCC(=O)O[C@]1(C(=O)COC(C)=O)CC[C@H]2[C@@H]3C[C@H](F)C4=CC(=O)C=C[C@]4(C)[C@@]3(F)[C@@H](O)C[C@@]21C
inactive: [1] -1.4% | [2] 0.4% | [3] -0.6%

O=C(O)C(O)c1ccccc1 (centres undefined)
inactive: [1] 1.5% | [2] -1.4% | [3] 1.3%

Cc1csc(-c2coc3cc(O)cc(C)c3c2=O)n1
inactive: [1] 0.3% | [2] 1.7% | [3] 0.3%

N#Cc1c2c(c(-c3ccccc3)[nH]c1=O)CCCC2
inactive: [1] -7.4% | [2] -0.9% | [3] 2.3%

C/C(=N\N=C1\NC(=O)C(CC(=O)Nc2ccc(Cl)cc2)S1)c1ccco1 (centres undefined)
inactive: [1] -0.1% | [2] 0.1% | [3] -0.2%

Cc1coc2cc3oc(=O)c(CCC(=O)O)c(C)c3cc12
inactive: [1] 3.6% | [2] -2% | [3] -2.2%

COc1ccccc1Oc1c(C)oc2c(CN3CCN(CCO)CC3)c(O)ccc2c1=O
inactive: [1] -2.3% | [2] -1.2% | [3] 1.4%

COc1ccccc1N=CC1=C(O)CC(c2ccccc2)CC1=O (centres undefined)
inactive: [1] 0.8% | [2] 2.2% | [3] -5%

O=C(CSCc1ccccc1)NCCCN1CCOCC1
inactive: [1] -2.9% | [2] -0.9% | [3] -8.8%

CC(COc1ccccc1)N(CCCl)Cc1ccccc1 (centres undefined)
inactive: [1] 0.1% | [2] -2.7% | [3] -5.9%

CC(=O)CCCCn1c(=O)c2c(ncn2C)n(C)c1=O
inactive: [1] -1.6% | [2] 0.1% | [3] -6.2%

CC1(C)O[C@@H]2C[C@H]3[C@@H]4C[C@H](F)C5=CC(=O)C=C[C@]5(C)[C@@]4(F)[C@@H](O)C[C@]3(C)[C@]2(C(=O)CO)O1
inactive: [1] -0.5% | [2] 0.1% | [3] -6.8%

Cc1ccc2c(CN3CCN(Cc4ccc5c(c4)OCO5)CC3)cc(=O)oc2c1C
inactive: [1] -2.8% | [2] 0.6% | [3] -5.7%

CCc1cc2c(=O)c(-c3nc(C)cs3)c(CCCC(=O)O)oc2cc1O
inactive: [1] 1.9% | [2] -1.9% | [3] -3.9%

Cc1cccc(Nc2ncccc2C(=O)O)c1C
inactive: [1] -2.7% | [2] -1.6% | [3] -4.7%

COC(=O)C1=C(C)NC(C)=C(C(=O)OCCN(C)Cc2ccccc2)C1c1cccc([N+](=O)[O-])c1 (centres undefined)
inactive: [1] -2.1% | [2] -0.8% | [3] -3.7%

COc1cc(CNCCc2c[nH]c3ccccc23)cc(Cl)c1OCC(N)=O
inactive: [1] -3.4% | [2] 0% | [3] -5.2%

O=C(CC(NC(=O)OCc1ccccc1)C(=O)O)OCc1ccccc1 (centres undefined)
inactive: [1] -3.2% | [2] -2.1% | [3] 2.5%

COC(=O)CSc1nc2ccc(N)cc2s1
inactive: [1] 2.6% | [2] -1% | [3] 1.5%

CC(NC(=O)OCc1ccccc1)C(=O)N1CC(O)CC1C(=O)O (centres undefined)
inactive: [1] 3.2% | [2] -0.7% | [3] 1.4%

O=C(NCCCCCc1nc2ccccc2[nH]1)c1ccccc1Cl
inactive: [1] 1.4% | [2] 0.3% | [3] 3.6%

Cc1cccc(Nc2ccccc2C(=O)O)c1C
inactive: [1] -3.6% | [2] -1.1% | [3] -6%

CC(C)(C)c1ccc(/C=C/C(=O)N2CCCCC2)cc1
inactive: [1] -0.4% | [2] -1.5% | [3] 4.7%

CCn1cc(C(=O)O)c(=O)c2cnc(N3CCNCC3)nc21
inactive: [1] 0.1% | [2] 1% | [3] -7.3%

O=C(NC(Nc1ccccn1)C(Cl)(Cl)Cl)c1ccccc1 (centres undefined)
inactive: [1] -7.2% | [2] -1.5% | [3] 0.6%

CCn1c2ccccc2c2cc(CC(N)=O)ccc21
inactive: [1] -5.5% | [2] -0.6% | [3] -0.1%

COc1ccc(/C=C(/C#N)c2cccnc2)cc1OC
inactive: [1] -0.3% | [2] 1% | [3] -7.4%

CC12CN3CC(C)(CN(C1)C3c1ccc([N+](=O)[O-])o1)C2 (centres undefined)
inactive: [1] -3.2% | [2] -1.4% | [3] -5.6%

O=C1CCCN1C(=O)CCC(=O)N1CCCC1=O
inactive: [1] -1.4% | [2] 0.3% | [3] -2.8%

Cc1cnc(N)c2c(=O)oc3ccccc3c12
inactive: [1] 1.3% | [2] 0.4% | [3] -4.6%

COC(=O)c1[nH]c(=O)c2ccccc2c1O
inactive: [1] 0.4% | [2] 0.2% | [3] -1.7%

COc1ccc(NC(=S)N2CCN(CCN3C(=O)c4cccc5cccc(c45)C3=O)CC2)cc1
inactive: [1] 2.5% | [2] 1.6% | [3] -3.3%

CC/C(=C1/C(=O)CC(C)(C)C(C(=O)OC)C1=O)N1CCCC1 (centres undefined)
inactive: [1] -4.4% | [2] -1.4% | [3] -9.3%

CCOC(=O)c1cnc2ccccc2c1NCCO
inactive: [1] -1.1% | [2] 0% | [3] 5.8%

CC(C)[N+](C)(CCOC(=O)C1c2ccccc2Oc2ccccc21)C(C)C
inactive: [1] -0.1% | [2] 0.5% | [3] 4%

CO[C@H]1C=CO[C@@]2(C)Oc3c(C)c(O)c4c(O)c(c(C=NN5CCN(C)CC5)c(O)c4c3C2=O)NC(=O)C(C)=CC=C[C@H](C)[C@H](O)[C@@H](C)[C@@H](O)[C@@H](C)[C@H](OC(C)=O)[C@@H]1C
inactive: [1] -7.2% | [2] 0.5% | [3] -7.3%

Fc1ccc(NC(=S)Nc2ccccc2Cl)cc1
inactive: [1] 1.8% | [2] -0.7% | [3] -3.5%

C[C@]12CC[C@H]3C(=CCc4cc(O)ccc43)[C@@H]1CCC2=O
inactive: [1] 0.5% | [2] -0.6% | [3] 2.9%

O=C1OC(=O)C2C1[C@@H]1CC[C@H]2O1 (some centres undefined)
inactive: [1] 1.3% | [2] 0.8% | [3] -0.9%

CC(=O)NCCCC(=O)NC(CCC(=O)OCc1ccccc1)C(=O)OCc1ccccc1 (centres undefined)
inactive: [1] -1% | [2] -1.4% | [3] -8.6%

CN1C2CCC1CC(OC(c1ccccc1)c1ccccc1)C2 (centres undefined)
inactive: [1] 2.3% | [2] 0.7% | [3] 1.9%

CN(C)CCOC(c1ccccc1)c1ccccc1 (tested in a mixture with another compound)
inactive: [1] 1.8% | [2] -2.5% | [3] -6.7%

COc1ccc2[nH]cc(C3N4CC5(C)CN3CC(C)(C4)C5=O)c2c1 (centres undefined)
inactive: [1] 3% | [2] -0.2% | [3] 4.1%

CN1CCN(CCCN2c3ccccc3Sc3ccc(C(F)(F)F)cc32)CC1
inactive: [1] 0.3% | [2] -0.5% | [3] -3.1%

O=C(Oc1ccccc1)Oc1ccc2c(c1)oc(=O)c1ccccc12
inactive: [1] -1.6% | [2] -0.4% | [3] 0.9%

— PubChem BioAssay
